In PubChem BioAssay AID1945 (The Scripps Research Institute Molecular Screening Center, 2009) one finds inhibition data, which are given here for 20 compounds.

Hit rate of the full screen: of about 1,600 compounds, about 65 (4%) were called active. These entries were drawn from the full list. A number with no mark means an inactive call. Rule as the data show it: active = inhibition above about 37%; inactive = the rest.

A short description of this test: DNA intercalator displacement agents – biochemical, FID fluorescence, triplicate, artefact control for HCV NS3 helicase inhibitor project (AID 1945).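 Also: 0% = vehicle and 100% = reference compound; higher means more displacement of ethidium bromide from the DNA hairpin.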 The conditions noted are these: DNA fluorescent intercalator displacement, at 7.9 µM, stronger effect = higher value.
Regarding `Brc1ccccc1C1Nc2cccc3cccc(c23)N1`, the inhibition (as a rule, the drop in the measured response relative to a control, in per cent) is 12.8%.

For `Cc1ccc(S(=O)(=O)N/N=C\c2cc3c(cc2[N+](=O)[O-])OCO3)cc1`, the inhibition is 14.6%.

In the case of `CN(C)c1ccc(N/C=C/C(=O)C(F)(F)F)cc1`, the inhibition is 17.8%.

With `O=c1c2c(-c3ccccc3)ccnc2[nH]n1-c1ccccc1`, the inhibition was 1.8%.

On to `COc1ccc(/C=C2\SC(=S)N(CCC(=O)Nc3cccc(C(=O)O)c3)C2=O)cc1OC`, for which the inhibition is 15.4%.

`Cc1ccc(S(=O)(=O)NCCC(c2ccccc2)c2ccccc2)cc1C(=O)O`: the inhibition was -24.5%.

Turning to `CCN(CC)CCOc1ccc2c(c1)C(=NNC(=O)c1ccccn1)c1cc(OCCN(CC)CC)ccc1-2`, the inhibition is 94.3% (active).

`Cc1ccc(C2=N/C(=C\c3ccc(OS(=O)(=O)c4ccc(C)cc4)cc3)C(=O)O2)cc1`: the inhibition was -12.6%.

Regarding `COc1ccc(C)cc1-n1nnnc1SCC(=O)c1cc(C)n(Cc2ccco2)c1C`, the inhibition was -39%.

On to `O=C(c1cccc(-n2cccc2)c1)N1CCN(S(=O)(=O)c2ccc(F)cc2)CC1`, for which the inhibition was -4.45%.

For the compound `S=C(NCCc1ccccc1)N1CCCCC1`, the inhibition was -0.28%.

Consider `COc1ccc(/C=C(\NC(=O)c2ccc(OCC(C)C)cc2)C(=O)OCc2ccco2)cc1`, for which the inhibition was -43.9%.

`O=C(N/N=C/c1ccc([N+](=O)[O-])o1)c1cn(-c2ccccc2)nc1-c1ccc(F)cc1`: the inhibition was 10.7%.

Take `CCC1C/C(=C/c2cccs2)C(=O)/C(=C/c2cccs2)C1` (stereo not given): the inhibition was -0.49%.

As to `Fc1ccc(-c2ccc(-c3nn4c(-c5ccco5)nnc4s3)o2)cc1`, the inhibition is -13.2%.

As for `CC(C)c1ccc(Nc2nnc(SCC(=O)c3nnc(-c4ccccc4)o3)s2)cc1`, the inhibition is 8.51%.

As for `COC(=O)COc1ccc2c(c1C)O/C(=C\c1ccco1)C2=O`, the inhibition was -11.8%.

For `CCOc1ccc(C(C(=O)NCCOC)N(CCOC)C(=O)CCC(=O)Nc2ccccn2)cc1` (stereo not given), the inhibition was -24.9%.

Regarding `Cc1ccccc1Nc1nnc(SCC(=O)c2cc3ccccc3o2)s1`, the inhibition was -3.69%.

Regarding `Cc1ccc(C(=O)O)cc1-c1ccc(/C=C2\SC(=O)N(CC(=O)Nc3ccc4c(c3)OCO4)C2=O)o1`, the inhibition was 1%.
